Test systems include NCI-H23 lung; NCI-H226 lung; NCI-H322M lung; HOP-62 NSCLC; NCI-H460 lung; HOP-92 NSCLC; NCI-H522 lung; A549/ATCC NSCLC; 786-0 renal; COLO 205 colon; DU-145 prostate; K-562 leukemia; MALME-3M melanoma; MDA-MB-231 breast; RXF 393 renal; SF-268 CNS; SF-295 CNS; SF-539 CNS; M14 melanoma; UACC-257 melanoma.
Test in all cases: NCI-60 one-dose screen, 48 h (100 = growth as untreated, 0 = no growth, -100 = all killed)
Holding throughout (settings): 10 µM unless noted

This is part of a sample that, as a whole, favours compounds with a hit. Of some 83,000 tested, about 20% had one in any assay.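 Cells were grown in 96-well plates and exposed to the test compound at a single concentration for 48 hours; results are reported as percent growth, with values below 10 considered active.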 Values without a mark were called inactive. The source made the active and inactive calls.

The source of these data is PubChem BioAssay (NCI).

In the case of `CC(Cc1ccco1)C(=O)NC(N)=O` (configuration not stated), the growth is 97.4% in the assay with NCI-H23 lung; 95.8% in the assay with NCI-H226 lung; 99.2% with NCI-H322M lung; 106% in the assay on HOP-62 NSCLC; 107% in the assay on NCI-H460 lung; 109% in the assay on HOP-92 NSCLC. Also, the growth is 97.4% in the assay with NCI-H522 lung; 91.9% with A549/ATCC NSCLC; 103% in the assay on 786-0 renal; 120% in the assay on COLO 205 colon; 109% with DU-145 prostate; 110% in the assay with K-562 leukemia. Moreover, the growth in the assay with MALME-3M melanoma was 103%; with MDA-MB-231 breast it was 110%; in the assay on RXF 393 renal, 96.7%; with SF-268 CNS, 104%; in the assay on SF-295 CNS it was 94.6%; in the assay on SF-539 CNS, 97.8%. Moreover, in the assay with M14 melanoma, the growth was 101%.
`C[C@]12CC[C@@H]3c4ccc(O)cc4CC[C@H]3[C@@H]1C[C@H](O)[C@@H]2O`: the growth is 91.2% in the assay on NCI-H23 lung; 85% in the assay on NCI-H226 lung; 88.7% in the assay with NCI-H322M lung; 94.2% in the assay with HOP-62 NSCLC; 95.2% with NCI-H460 lung; 99.2% in the assay on HOP-92 NSCLC. Further, the growth in the assay on NCI-H522 lung was 98.3%; with A549/ATCC NSCLC it was 97.9%; with 786-0 renal it was 106%; in the assay with COLO 205 colon, 102%; in the assay with DU-145 prostate it was 94.9%; in the assay with K-562 leukemia, 118%. Moreover, the growth with MALME-3M melanoma is 95.8%; with MDA-MB-231 breast, 94.4%; with RXF 393 renal, 86.9%; in the assay with SF-268 CNS, 89.8%; in the assay with SF-295 CNS it was 92.5%; with SF-539 CNS, 92.1%. Also, the growth in the assay with M14 melanoma is 90.9%.
Consider `CCc1ccc(-c2ccc(Nc3ccccc3)nn2)cc1S(N)(=O)=O`, for which the growth was 86% in the assay with NCI-H23 lung; 86.8% in the assay with NCI-H226 lung; 107% in the assay with NCI-H322M lung; 92.9% with HOP-62 NSCLC; 51.2% with NCI-H460 lung; 80.2% in the assay on HOP-92 NSCLC. Moreover, the growth is 71.5% in the assay on NCI-H522 lung; 80.5% in the assay on A549/ATCC NSCLC; 94.3% in the assay with 786-0 renal; 94.8% in the assay with COLO 205 colon; 77.1% with DU-145 prostate; 12.5% with K-562 leukemia. Besides, the growth is 71.4% with MALME-3M melanoma; 69.3% in the assay on MDA-MB-231 breast; 77.3% with RXF 393 renal; 78.6% in the assay on SF-268 CNS; 84.3% in the assay with SF-539 CNS; 83.7% in the assay with UACC-257 melanoma. In addition, the growth in the assay with M14 melanoma is 67.1%.
Turning to `COc1cc2ncnc(Nc3ccc(OCc4cccc(F)c4)c(Cl)c3)c2cc1NC(=O)C1CCCC1`, the growth in the assay on NCI-H23 lung was 94.8%; with NCI-H226 lung it was 76%; in the assay with NCI-H322M lung, 34.4%; in the assay on HOP-62 NSCLC, 78.9%; in the assay on NCI-H460 lung, 88.7%; with HOP-92 NSCLC, 76.4%. Further, the growth with NCI-H522 lung is 50%; with A549/ATCC NSCLC it was 65.2%; in the assay with 786-0 renal, 78.3%; in the assay with COLO 205 colon, 97.2%; with DU-145 prostate, 78.3%; in the assay on K-562 leukemia, 91.2%. In addition, the growth in the assay on MALME-3M melanoma is 107%; in the assay on MDA-MB-231 breast it was 84.5%; in the assay with RXF 393 renal it was 83%; in the assay with SF-268 CNS, 89.1%; in the assay with SF-295 CNS, 101%; with SF-539 CNS, 96.1%. Moreover, the growth in the assay on M14 melanoma is 71.4%.
Regarding `Nc1c(C(=O)Nc2c(Cl)cccc2Cl)sc2nc3c(cc12)C(=O)CCC3`, the growth in the assay on NCI-H23 lung was 48.5%; with NCI-H226 lung, 71.2%; in the assay on NCI-H322M lung it was 56.7%; in the assay with HOP-62 NSCLC, 30.7%; in the assay on NCI-H460 lung, 12.9%; in the assay on HOP-92 NSCLC, 42.6%. Further, the growth in the assay with NCI-H522 lung was 6.59% (active); in the assay with A549/ATCC NSCLC, 38%; in the assay with 786-0 renal it was 29%; in the assay on COLO 205 colon, 7.4% (active); in the assay on DU-145 prostate, 41.1%; with K-562 leukemia it was 16.6%. The growth in the assay on MALME-3M melanoma is 35.2%; in the assay with MDA-MB-231 breast, 51.1%; in the assay on RXF 393 renal, 23.7%; in the assay with SF-268 CNS, 57.8%; in the assay with SF-295 CNS, 18.8%; with SF-539 CNS it was 5.18% (active). For the same compound, the growth in the assay on M14 melanoma is 12.1%.
In the case of `O=S(=O)(NCCNc1cc(-c2cn(-c3ccccc3)nc2-c2cccc(O)c2)ccn1)c1ccccc1`, the growth in the assay on NCI-H23 lung is 57.4%; in the assay on NCI-H226 lung, 67.1%; with NCI-H322M lung, 82%; in the assay with HOP-62 NSCLC it was 77.7%; with NCI-H460 lung, 49.1%; in the assay with HOP-92 NSCLC, 49.4%. The growth with NCI-H522 lung is 42.3%; in the assay on A549/ATCC NSCLC, 45.5%; with 786-0 renal it was 55.3%; with COLO 205 colon it was 18.3%; in the assay on DU-145 prostate, 76.2%; in the assay with K-562 leukemia, 9.58% (active). Also, the growth is 76.4% in the assay with MALME-3M melanoma; 28% in the assay on MDA-MB-231 breast; 66.3% with RXF 393 renal; 69.7% with SF-268 CNS; 43.2% in the assay on SF-295 CNS; 70% with SF-539 CNS. Besides, the growth in the assay with M14 melanoma was 53.9%.
Consider `COC(=O)[C@@H]1[C@H]2C[C@H]3c4[nH]c5cc(OC)ccc5c4CCN3C[C@@H]2C[C@H](OC(=O)/C=C/c2ccnc(OC)c2)[C@H]1OC`, for which the growth was 86.4% in the assay with NCI-H23 lung; 89.3% in the assay on NCI-H226 lung; 83.2% with NCI-H322M lung; 87% in the assay on HOP-62 NSCLC; 102% in the assay on NCI-H460 lung; 22.5% with HOP-92 NSCLC. The growth was 73.3% in the assay with NCI-H522 lung; 89% in the assay on A549/ATCC NSCLC; 91.2% in the assay on 786-0 renal; 76.3% in the assay on COLO 205 colon; 91.8% in the assay on DU-145 prostate; 99.3% in the assay on K-562 leukemia. Further, the growth in the assay with MALME-3M melanoma is 67.6%; in the assay on MDA-MB-231 breast, -54.6% (active); in the assay with RXF 393 renal it was 92.4%; with SF-268 CNS it was 84.1%; in the assay with SF-539 CNS it was 90.1%; with UACC-257 melanoma, 78.3%. Besides, the growth in the assay on M14 melanoma is 93.2%.
On to `CN1CCN(c2nc(-c3cccc4ccccc34)nc3sc4c(c23)CCCCCC4)CC1`, for which the growth in the assay with NCI-H23 lung is 92.2%; in the assay on NCI-H226 lung, 74.4%; in the assay with NCI-H322M lung it was 104%; in the assay with HOP-62 NSCLC, 75.4%; in the assay with NCI-H460 lung, 91.4%; in the assay with HOP-92 NSCLC it was -0.421% (active). For the same compound, the growth was 88.7% with NCI-H522 lung; 95.5% with A549/ATCC NSCLC; 87.7% with 786-0 renal; 91.7% with COLO 205 colon; 102% in the assay on DU-145 prostate; 85.3% in the assay with K-562 leukemia. For the same compound, the growth in the assay with MALME-3M melanoma was 81.3%; in the assay on MDA-MB-231 breast it was 61.8%; with RXF 393 renal it was 60.9%; in the assay with SF-268 CNS, 82%; in the assay on SF-539 CNS it was 86%; in the assay on UACC-257 melanoma it was 94.4%. Also, the growth with M14 melanoma is 93.2%.
